D2 ag-1 – Beta-Arrestin HTS for Positive Allosteric Modulators of the Human D2 Dopamine Receptor: Agonists; DiscoveRx PathHunter D2 beta-arrestin, luminescence, 90 min; 100% = 57 uM dopamine signal; 360,000 tested, 0.084% active; activation, % (test concentration not listed); D(2) dopamine receptor (Homo sapiens), P14416; in the data active means activation above about 40%; inconclusive means between about 15% and that limit
Target sequence (P14416 whole entry, looked up): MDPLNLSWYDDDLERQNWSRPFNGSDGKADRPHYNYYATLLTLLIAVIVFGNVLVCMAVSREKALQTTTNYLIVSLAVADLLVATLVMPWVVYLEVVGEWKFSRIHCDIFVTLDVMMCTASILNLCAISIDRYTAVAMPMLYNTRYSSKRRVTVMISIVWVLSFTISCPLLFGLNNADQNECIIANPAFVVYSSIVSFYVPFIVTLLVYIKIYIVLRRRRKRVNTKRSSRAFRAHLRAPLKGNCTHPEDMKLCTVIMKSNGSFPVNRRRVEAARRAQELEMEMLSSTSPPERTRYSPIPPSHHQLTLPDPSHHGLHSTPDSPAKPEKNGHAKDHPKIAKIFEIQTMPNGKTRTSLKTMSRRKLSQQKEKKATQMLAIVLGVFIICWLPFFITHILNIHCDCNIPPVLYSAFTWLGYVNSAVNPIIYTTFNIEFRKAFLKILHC
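Agonist mode: compounds alone added to overnight-plated D2 PathHunter cells for 90 min at 37 C, with 57 uM final dopamine (EC100) defining full response. Beta-arrestin recruitment detected by chemiluminescent reagent, read after 1 h at ambient temperature.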
D2 antag – HTS Assay for Allosteric Antagonists of the Human D2 Dopamine Receptor: Primary Screen for Antagonists. D(2) dopamine receptor (Homo sapiens), P14416. HEK293 TREx D2 cells, calcium flux, dopamine EC80. inhibition, % at 10 µM. 340,000 tested, 2% active. AID 485344, 2010; in the data active means inhibition above about 30%; inactive means below that, where a call was filed; further: 0% is about no effect
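In this primary screen, negative modulation is detected by tracking calcium flux after an EC80 dopamine challenge in inducible HEK293 T-REx D2 cells preexposed to test compound for 180 s.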
D2 PAM-1 – Beta-Arrestin HTS for Positive Allosteric Modulators of the Human D2 Dopamine Receptor: Potentiators; DiscoveRx D2 beta-arrestin cells, luminescence, 90 min; 100% = 57 uM dopamine signal; potentiation, % (test concentration not listed); 360,000 tested, 0.23% active; AID 624464, 2012; in the data active means potentiation above about 50%; inconclusive means mostly about 30% to 49%
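PathHunter beta-arrestin assay in DiscoveRx D2 cells. Compounds were added with an EC20 of dopamine (50 nM final) for 90 min at 37 deg C. Luminescence was read 1 h after detection reagent, with 57 uM dopamine as the EC100 control.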
D2 PAM-2 – HTS Assay for Positive Allosteric Modulators of the Human D2 Dopamine Receptor: Primary Screen for Potentiators | D(2) dopamine receptor (Homo sapiens), P14416 | HEK293 T-REx D2, calcium flux, EC20 dopamine potentiation | potentiation, % at 10 µM | 340,000 tested, 0.34% active;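 active means potentiation over 3 SD above the plate norm, cut at about 30% in these data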; further: 0% is about no effect
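Tetracycline-induced Hek293 Trex D2 cells, force-coupled to calcium, loaded with no-wash calcium dye. Compound added with 180 s kinetic read for agonism, then EC20 dopamine and a further 180 s read for potentiation.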
D2 ag-2 – HTS Assay for Allosteric Agonists of the Human D2 Dopamine Receptor: Primary Screen for Agonists; D(2) dopamine receptor (Homo sapiens), P14416; HEK293 T-REx D2 cells, calcium flux agonist mode; activation, % at 2 µM; 340,000 tested, 0.53% active; AID 485358, 2010;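 active means activation over 3 SD above normal in the single-dose calcium agonist read, cut at about 30% in these data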; further: 0% is about no effect
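Tetracycline-induced HEK293 Trex cells with D2 receptor force-coupled to calcium signaling, plated overnight at 30 C and loaded with no-wash calcium dye. Calcium flux read kinetically for 180 s after compound addition; responses flag agonists.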
Numbers without * were called inactive. Most compounds without a hit are left out; they make up all but 2.4% or so of the library.

How did COc1cccc(-n2cc(C(=O)Nc3ccccc3C(N)=O)c3ccccc3c2=O)c1 do in these assays?
D2 PAM-2: 6.6; D2 ag-2: 0.1

What do the screens show for `O=C(NC1CCN(Cc2ccccc2)CC1)c1ccccc1OCc1ccccc1Cl`?
D2 ag-1: -1.3; D2 antag: 84.5*; D2 PAM-1: -21.6; D2 PAM-2: -33.1; D2 ag-2: -0.3

How did CN1C(=O)/C(=C\c2ccc(OC(=O)c3ccco3)cc2)SC1=S do in these assays?
D2 ag-1: -4.5; D2 antag: 48.1*; D2 PAM-1: -7.5; D2 PAM-2: 10.1; D2 ag-2: 1.3

What do the screens show for `COc1ccc(NC(=O)N2CCC(C(=O)c3ccc4c(c3)OCCO4)CC2)cc1`?
D2 ag-1: -2.4; D2 antag: 6.9; D2 PAM-1: -4.2; D2 PAM-2: 32.6*; D2 ag-2: -0.6

What do the screens show for `O=C(CC1N=C2c3ccccc3N=C(SCc3ccc(Cl)cc3)N2C1=O)NCCc1ccccc1` (configuration not stated)?
D2 PAM-2: -0.7; D2 ag-2: 1.4

What do the screens show for `Cc1cs/c(=N\N=C\c2ccccc2)n1Cc1ccco1`?
D2 ag-1: -1.4; D2 antag: 0.7; D2 PAM-1: 1.7; D2 PAM-2: -4.5; D2 ag-2: 0.9

What do the screens show for `CCC(C)N1CC23C=CC(O2)C(C(=O)OC)C3C1=O` (configuration not stated)?
D2 ag-1: -1.5; D2 antag: 30.5*; D2 PAM-1: -1.0; D2 PAM-2: -0.6; D2 ag-2: 6.3

Results for O=C(CCN1CCc2ccccc2C1)Nc1ccc2c(c1)OCO2 ?
D2 ag-1: -1.6; D2 antag: 58.5*; D2 PAM-1: -39.2; D2 PAM-2: -26.4; D2 ag-2: 0.3

Results for CCOc1ccc(NC(=O)c2ccc3c(c2)CCN3S(=O)(=O)CC)cc1 ?
D2 PAM-2: 1.0; D2 ag-2: 7.7

Results for Cc1cc(OCC(=O)Nc2cnn(CCCC(=O)O)c2)ccc1[N+](=O)[O-] ?
D2 ag-1: -3.7; D2 antag: 13.3; D2 PAM-1: -1.1; D2 PAM-2: 15.2; D2 ag-2: 0.4

What do the screens show for `Cc1cc(Br)ccc1OCCOCCN1CCCC1`?
D2 ag-1: -0.8; D2 antag: 43.1*; D2 PAM-1: -85.6; D2 PAM-2: -15.4; D2 ag-2: 0.3

Results for Cc1nc2ccccc2c(=O)n1/N=C/c1ccc(O)c(O)c1O ?
D2 ag-1: 47.8*; D2 antag: 6.4; D2 PAM-1: 10.3; D2 PAM-2: -0.1; D2 ag-2: -0.3

Results for O=C(N/C=C/n1cnc2cc(C(F)(F)F)ccc21)c1ccccc1F ?
D2 ag-1: 0.7; D2 antag: -7.5; D2 PAM-1: -8.4; D2 PAM-2: 83.2*; D2 ag-2: -0.2

What do the screens show for `COc1cc(N)c(Cl)cc1C(=O)OCC(=O)NC(=O)NCc1ccco1`?
D2 ag-1: 0.6; D2 PAM-1: -24.6

How did Cc1csc2nc(CCNS(=O)(=O)c3ccc(F)cc3)cn12 do in these assays?
D2 PAM-2: 7.1; D2 ag-2: 0.9

How did Cc1nc(CC(=O)Nc2cc(Cl)ccc2C)cs1 do in these assays?
D2 PAM-2: 11.5; D2 ag-2: -0.2

What do the screens show for `Cc1ccc(C(=O)NNC2=Nc3cccc4cccc2c34)cc1`?
D2 ag-1: -3.5; D2 antag: 70.8*; D2 PAM-1: -25.0; D2 PAM-2: -24.8; D2 ag-2: -0.3

Results for COc1cccc(CNC(=O)c2ccc(NC(=O)N3CC(C)Sc4ccccc43)cc2)c1 (configuration not stated) ?
D2 PAM-2: 5.5; D2 ag-2: 0.4

What do the screens show for `O=C(Cc1ccccc1)Nc1ccc2c(c1)C(=O)N(CC1CCCO1)C2=O` (configuration not stated)?
D2 ag-1: -1.8; D2 antag: 2.5; D2 PAM-1: 1.3; D2 PAM-2: 9.3; D2 ag-2: 0.9

Results for Cc1ccc2c(=O)cc(C(=O)Nc3c(C)n(C)n(-c4ccccc4)c3=O)oc2c1C ?
D2 PAM-2: -3.6; D2 ag-2: -0.2

How did COC(=O)c1c(-c2cccs2)csc1NC(=O)c1ccc(C)cc1 do in these assays?
D2 PAM-2: 13.8; D2 ag-2: 2.4

What do the screens show for `O=[N+]([O-])c1nn(-c2ccc3c(c2)OCCO3)n(O)c1=NC1CCCC1`?
D2 ag-1: 7.7; D2 antag: -1.1; D2 PAM-1: 74.6*; D2 PAM-2: 8.7; D2 ag-2: 0.9

How did CN(C/C=C/c1ccccc1[N+](=O)[O-])Cc1ccccc1 do in these assays?
D2 ag-1: 1.3; D2 antag: 56.7*; D2 PAM-1: -6.7; D2 PAM-2: -21.0; D2 ag-2: 0.3

Results for CCc1ccc(OCC(=O)N(Cc2ccc(C(C)C)cc2)C2CCS(=O)(=O)C2)cc1 (configuration not stated) ?
D2 PAM-2: -5.3; D2 ag-2: 0.2

How did COc1cc2cnc(-c3ccccc3)c(-c3cccc(C(F)(F)F)c3)c2cc1OC do in these assays?
D2 ag-1: inconclusive; D2 antag: -2.0; D2 PAM-1: 161.6*; D2 PAM-2: 1.3; D2 ag-2: -0.6

How did O=C(NC(=S)NNC(=O)c1ccc(Cl)cc1Cl)c1cccnc1 do in these assays?
D2 ag-1: 2.4; D2 antag: -0.5; D2 PAM-1: -28.2; D2 PAM-2: 1.1; D2 ag-2: 0.9

Results for CCN(CC)CCN(C(=O)c1ccc2c(c1)CCCC2)c1nc2ccc(C)cc2s1 ?
D2 ag-1: 3.8; D2 antag: 46.5*; D2 PAM-1: -24.9; D2 PAM-2: -22.3; D2 ag-2: -0.7

How did CN(C)c1ccnc(Oc2ccc(Cl)cc2)c1C#N do in these assays?
D2 ag-1: -2.2; D2 antag: -19.0; D2 PAM-1: -7.7; D2 PAM-2: 42.0*; D2 ag-2: 0.2

What do the screens show for `Cc1cc(Cl)ccc1OCCCC(=O)N1CCN(C)CC1`?
D2 ag-1: -0.2; D2 antag: 32.2*; D2 PAM-1: -26.8; D2 PAM-2: -12.1; D2 ag-2: -0.6

Results for Cc1ccc2oc(C(Cl)(Cl)Cl)cc(=O)c2c1 ?
D2 ag-1: 9.2; D2 antag: 3.1; D2 PAM-1: 76.0*; D2 PAM-2: -3.9; D2 ag-2: -0.5

Screening results as filed in PubChem.
